Common to all, as to assay: NCI-60 one-dose screen, 48 h (100 = growth as untreated, 0 = no growth, -100 = all killed)
Holding throughout (details): 10 µM unless noted

For experiment [1], the system named is NCI-H23 lung.
Experiment [2] deals with NCI-H226 lung.
The subject of experiment [3] is NCI-H322M lung.
Experiment [4] has as its system HOP-62 NSCLC.
In experiment [5] the test system is NCI-H460 lung.
The subject of experiment [6] is HOP-92 NSCLC.
Experiment [7] concerns NCI-H522 lung.
In experiment [8] the test system is A549/ATCC NSCLC.
Experiment [9] concerns 786-0 renal.
Experiment [10] deals with COLO 205 colon.
The test system of experiment [11] is DU-145 prostate.
Experiment [12] deals with K-562 leukemia.
Experiment [13] concerns MALME-3M melanoma.
Experiment [14] concerns MDA-MB-231 breast.
The subject of experiment [15] is RXF 393 renal.
The test system of experiment [16] is SF-268 CNS.
In experiment [17] the test system is SF-295 CNS.
The subject of experiment [18] is SF-539 CNS.
Experiment [19] deals with UACC-257 melanoma.
In experiment [20] the test system is M14 melanoma.

Compounds without any hit were thinned out: in the full panel of roughly 83,000, 20% have a hit.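 Cells were grown in 96-well plates and exposed to the test compound at a single concentration for 48 hours; results are reported as percent growth, with values below 10 considered active.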 A number with no mark means an inactive call. The source made the active and inactive calls.

Consider `CC1CCc2cc(F)cc3c(=O)c(C(=O)O)cn1c23` (stereo not drawn), for which the growth in experiment [1] is 91.5%; in [2], 103%; in experiment [3], 116%; in experiment [4] it was 106%; in experiment [5], 105%; in experiment [6], 91.9%. The growth in experiment [7] was 110%; in [8] it was 104%; in experiment [9] it was 87.1%; in [10] it was 104%; in [11], 110%; in experiment [12], 92.6%. Also, the growth in experiment [13] was 99.9%; in [14], 82.8%; in experiment [15] it was 108%; in experiment [16], 105%; in [17], 97.6%; in [18], 107%. Also, the figures for the growth in experiment [19] and in experiment [20] were 101% and 97.6%, respectively.

On to `COc1cc(Cn2cc3c(c2)-c2onc(CO)c2CC3)cc(OC)c1OC`, for which the growth was 92.7% in experiment [1]; 81.5% in experiment [2]; 85.1% in [3]; 85.7% in experiment [4]; 93.6% in experiment [5]; 67% in experiment [6]. In addition, the growth is 87.7% in [7]; 99.8% in experiment [8]; 90.9% in experiment [9]; 107% in [10]; 103% in [11]; 78.5% in [12]. Also, the growth was 79.7% in experiment [13]; 103% in experiment [14]; 95.8% in [15]; 96% in [16]; 92.1% in experiment [17]; 96.8% in experiment [18]. In addition, the growth was 93.2% in experiment [19] and 85.8% in experiment [20].

With `COC(=O)c1ccc(NC(N)=NCC(C)(C)COc2ccc(C(F)(F)F)cc2)nc1`, the growth was 33.6% in experiment [1]; 50.7% in [2]; 65.9% in experiment [3]; 76.6% in experiment [4]; 38.8% in [5]; 47.1% in [6]. For the same molecule, the growth was 37.2% in experiment [7]; 56.1% in experiment [8]; 70.9% in experiment [9]; -76.7% (active) in experiment [10]; 68.8% in experiment [11]; -31.8% (active) in experiment [12]. The growth in experiment [13] is 82.4%; in experiment [14], 48.8%; in experiment [15], 70.7%; in experiment [16], 66.8%; in [17], 57.1%; in [18] it was 82.6%. In addition, the growth in experiment [19] was 62.4%; in experiment [20] it was 55.6%.

Turning to `O=[N+]([O-])c1cccc(C2c3ccccc3Oc3ccccc32)c1`, the growth in experiment [1] is 94.6%; in experiment [2] it was 84.1%; in experiment [3], 83.6%; in experiment [4] it was 85.4%; in [5], 88.1%; in experiment [6] it was 81%. Further, the growth in experiment [7] is 80.8%; in experiment [8], 87.4%; in experiment [9], 99.9%; in [10] it was 90.3%; in [11], 101%; in [12], 65.7%. The growth in [13] is 101%; in experiment [14], 92%; in [15], 109%; in [16], 102%; in [17], 76.9%; in experiment [18] it was 112%. The growth in [19] was 104%.

Consider `O[C@@H]1CCO[C@H](c2ccc3ccccc3c2)C1`, for which the growth is 95.3% in [1]; 96.8% in experiment [2]; 104% in experiment [3]; 99.5% in experiment [4]; 107% in [5]; 93.1% in experiment [6]. Moreover, the growth is 87.9% in experiment [7]; 96.7% in [8]; 98.7% in [9]; 106% in experiment [10]; 102% in experiment [11]; 98.3% in experiment [12]. In addition, the growth in experiment [13] is 96.7%; in [14], 104%; in experiment [15] it was 97%; in experiment [16], 96.2%; in experiment [17], 102%; in experiment [18], 98.9%. The values for the growth in experiment [19] and in experiment [20] were 98.5% and 101%, respectively.

Consider `COc1ccc(NC(=O)COCCOCCNC[C@@H]2C(=O)O[C@H]3[C@H]2CC/C(COC(=O)OC/C2=C/CC[C@@]4(C)O[C@H]4[C@H]4OC(=O)[C@@H](CN(C)C)[C@@H]4CC2)=C\CC[C@@]2(C)O[C@@H]32)c(O)c1C(N)=O`, for which the growth was 81.8% in [1]; 49.9% in experiment [2]; 102% in experiment [3]; 93.9% in [4]; 96% in experiment [5]; -26.6% (active) in [6]. Further, the growth in experiment [7] was -75.7% (active); in experiment [8] it was 72.9%; in experiment [9], -26.1% (active); in experiment [10], -27.9% (active); in [11], 57%; in experiment [12], 5.46% (active). In addition, the growth in experiment [13] is -21.1% (active); in [14], 21.8%; in experiment [15], -40.5% (active); in experiment [16], 91.5%; in [17], 105%; in [18], 46.4%. Besides, in experiment [19], the growth is 40.5%.

For `Cc1c(NC(=O)c2sc3nc4c(cc3c2N)CN(Cc2ccccc2)CC4)cccc1C(F)(F)F`, the growth in [1] was 72.7%; in experiment [2] it was 65.7%; in experiment [3], 73.1%; in experiment [4] it was 35.9%; in experiment [5] it was 18.7%; in experiment [6], 77.1%. Further, the growth in experiment [7] is 10.4%; in experiment [8], 53.7%; in experiment [9], 84.4%; in [10], 21.6%; in [11] it was 54.9%; in [12], 8.08% (active). The growth in experiment [13] was 63.8%; in [14] it was 73.8%; in experiment [15], 67.2%; in experiment [16] it was 65.6%; in experiment [17], 41.5%; in experiment [18], 65%. Also, the growth was 52.2% in [19] and 31.2% in experiment [20].

Take `CC(=S)Nc1ccccc1`: the growth in [1] is 95.7%; in [2], 89.3%; in experiment [3] it was 104%; in experiment [4], 82.2%; in [5] it was 97.3%; in [6] it was 90.7%. Moreover, the growth in [7] is 88.2%; in experiment [8], 79.6%; in [9] it was 104%; in experiment [10], 99.8%; in experiment [11] it was 103%; in [12], 101%. Also, the growth in experiment [13] is 89%; in experiment [14], 95.5%; in [15], 107%; in experiment [16], 107%; in [17], 105%; in experiment [18], 102%. Moreover, the figures for the growth in experiment [19] and in experiment [20] were 82.7% and 96.6%, respectively.

For the origin of these results see PubChem BioAssay (NCI).
